In PubChem BioAssay (NCATS) one finds Potency data, which are given here for 40 molecules.

Inconclusive results are not listed. Unmarked numbers belong to inactive results.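 The calls were made as follows: active = compounds whose dose-response curve shows a full or clear partial loss of cell viability, called from curve shape rather than a numeric limit; inconclusive = weak partial curves or an effect only at the top dose; inactive = no dose-dependent loss of viability.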
Potency is read from the fitted curve at half-maximal effect.

A short description of this assay: Cell Viability - Hek293 (AID 427).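 Also: cells exposed to compound for 40 hours at 37 °C before reading.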 The settings on record: qHTS. An excerpt: NIH Chemical Genomics Center [NCGC]
NIH Molecular Libraries Screening Centers Network [MLSCN]
National Institutes of Environmental Health Sciences [NIEHS]
National Toxicology Program [NTP]
We have developed a 1536-well cell-based assay for quantitative high throughput screening (qHTS) against a number of cell lines to determine in vitro cytotoxicity of small molecules. This particular assay uses the Hek 293 cell line which is derived from human embryonic kidney cells (transformed with adenovirus).
NCGC Assay Protocol Summary:
The CellTiter-Glo luminescent cell viability assay (Promega) is a homogeneous method to measure the number of viable cells in culture. The end point readout of this assay is based on quantitation of intracellular ATP, an indicator of metabolic activity, using the luciferase reaction. Luciferase catalyzes the oxidation of beetle Luciferin to oxyluciferin and light in the presence of ATP. The luminescent signal is proportional to amount of ATP present.
Using the CellTiter-Glo luminescent cell viability assay, the amount of cellular ATP was measured in the Hek293 cell line with complete culture medium following compound treatment for 40 hours. The assay was performed in opaque white Kalypsys 1536-well plates. In the screen, tamoxifen and doxorubicin were used as positive controls. Library compounds were measured for their ability to cause acute toxicity in the cell line, as reflected by a decrease in intracellular ATP levels, in a concentration-dependent manner. Data were normalized to the controls for basal activity (DMSO only) and 100% inhibition (100 uM tamoxifen). AC50 values were determined from concentration-response data modeled with the standard Hill equation.
qHTS protocol fo CellTiter Glo Hek 293 cellular assay
[Step] [Parameter] [Value] [Description]
2. Time; 5 hr; 37 °C incubation
4. Controls; 23 nL; Tamoxifen 0.34 uM to 100 uM & Doxorubicin 0.02 nM to 100 uM
5. Time; 40 hr; 37 °C incubation
6. Reagent; 5 uL; CellTiter Glo reagent
7. Time; 20 min; Room Temperature
8. Detection; Luminescence; Viewlux plate reader
Keywords: cell viability, cytotoxicity, Hek293 cell line, luminescence, NTPHTS, NTPHTS_NCGC, NIEHS, EPA, DSSTox, MLSMR, MLSCN, NIH Roadmap, qHTS, NCGC
Take `C1CCOC1`: the Potency is > 92 µM.

As for `O=C(O)c1ccc(CO)o1`, the Potency is > 92 µM.

With `C=CCOC(=O)CCCCCCCC`, the Potency was > 92 µM.

As to `O=[N+]([O-])c1ccc(NCCO)c(OCCO)c1`, the Potency is > 92 µM.

For the molecule `NC(=O)c1ccccc1[N+](=O)[O-]`, the Potency is > 92 µM.

In the case of `O=[N+]([O-])c1cc(C(F)(F)F)ccc1Cl`, the Potency is > 92 µM.

In the case of `Cc1cccc(C(=O)O)c1`, the Potency was > 92 µM.

For `CC(O)CC(C)O` (stereo not given), the Potency is > 92 µM.

In the case of `CCCCC/C=C/C=C/C=O`, the Potency is > 92 µM.

Turning to `C=C(C)C(=O)OCC(C)C`, the Potency is > 92 µM.

Take `Clc1ccc(Cl)c(Cl)c1Cl`: the Potency was > 92 µM.

In the case of `O=C(O)CCSSCCC(=O)O`, the Potency is > 92 µM.

For the molecule `C[C@@H]1O[C@@H](O[C@@H]2[C@@H](O)[C@H](OCCc3ccc(O)c(O)c3)O[C@H](CO[C@@H]3O[C@H](CO)[C@@H](O)[C@H](O)[C@H]3O)[C@H]2OC(=O)/C=C/c2ccc(O)c(O)c2)[C@H](O)[C@H](O)[C@H]1O`, the Potency is > 92 µM.

As for `NC=O`, the Potency is > 92 µM.

For the molecule `OC1CCCC1`, the Potency is > 92 µM.

On to `COc1ccc(N)c(OC)c1`, for which the Potency is > 92 µM.

Consider `CCCOCC(C)OCC(C)O` (stereo not given), for which the Potency was > 92 µM.

As to `Oc1c(Cl)ccc(Cl)c1Cl`, the Potency is > 92 µM.

Regarding `Cc1ccccc1C(N)=O`, the Potency is > 92 µM.

`Nc1ccc(Cl)cc1[N+](=O)[O-]`: the Potency was > 92 µM.

As for `CCOc1cc(OCC)c(C(C)=O)cc1OCC`, the Potency was > 92 µM.

For `Cc1ccc(C)cc1`, the Potency was > 92 µM.

Consider `Nc1cccc(C(F)(F)F)c1`, for which the Potency was > 92 µM.

As for `O=[N+]([O-])c1ccc(Cl)cc1Cl`, the Potency was > 92 µM.

In the case of `Nc1cc(Cl)c([N+](=O)[O-])cc1O`, the Potency is > 92 µM.

For `COC(=O)c1ccccc1`, the Potency is > 92 µM.

As for `CCNc1ccccc1`, the Potency was > 92 µM.

Regarding `C1COC1`, the Potency was > 92 µM.

As to `CC(=C/C=C/C(C)=C/C=C/C=C(C)/C=C/C=C(C)/C=C/C(=O)O)/C=C/C(=O)O`, the Potency was > 92 µM.

Regarding `ON=C1CCCCC1`, the Potency is > 92 µM.

`CC(C)Nc1ccccc1`: the Potency was > 92 µM.

Consider `COC(=O)CC#N`, for which the Potency was > 92 µM.

With `OCCO`, the Potency is > 92 µM.

For `COc1ccc(OC)cc1`, the Potency is > 92 µM.

With `Nc1cccc([N+](=O)[O-])c1`, the Potency is > 92 µM.

`CCOC(=O)C(C)C(C)=O` (stereo not given): the Potency was > 92 µM.

As for `O=[N+]([O-])c1ccccc1CCO`, the Potency is > 92 µM.

On to `CCCCC(C=O)CC` (stereo not given), for which the Potency was > 92 µM.

As to `CCN(CC)c1cccc(O)c1`, the Potency was > 92 µM.

For the molecule `Cc1cc(C)cc(N)c1`, the Potency was > 92 µM.
